Measurements as given in PubChem BioAssay (NCATS).
Records with an inconclusive call do not appear. Entries that show only a call come without a potency. Unmarked numbers belong to inactive results. Activity calls are given as the source filed them. The call rests on the fitted dose curve; in most records, active means well fitted cell-killing curve with a large enough effect; inconclusive means small, poorly fitted or top-dose-only effect, or effect the other way; inactive means flat fitted curve, though single readings scatter.

Tested on: OV90
Assay: Primary qHTS to identify gynecologic anti-cancer compounds using libraries of approved drugs and bioactive compounds (AID 1345084); further: nearly all actives have a fitted effect of over 55% in size
Details: Gynecologic cancer cell panel viability, ATPlite luminescence, 48 h; series mostly up to 57.5 µM
Procedure, shortened: (§1)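 Cell viability after 48 h drug treatment, ATPlite luminescence readout; five doses.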

Row | Compound | Potency | activity change, negative = cytotoxicity
1 | COc1cc2c(c(O)c1OC/C=C(\C)CC/C=C(/C)CCC=C(C)C)CN(C(CCC(=O)O)C(=O)O)C2=O (configuration not stated) | inactive | –
2 | CC1=CC[C@@]2(C)CC[C@@](O)(C(C)C)[C@@H]2[C@@H](O)C1 | inactive | –
3 | CC1(C)CC[C@]2(C(=O)O)CC[C@]3(C)C(=CCC4[C@@]5(C)CC[C@H](O[C@@H]6O[C@H](C(=O)O)[C@@H](O)[C@H](O[C@@H]7O[C@H](CO)[C@H](O)[C@H](O)[C@H]7O)[C@H]6O[C@@H]6O[C@H](CO)[C@@H](O)[C@H](O)[C@H]6O)C(C)(C)C5CC[C@]43C)[C@@H]2C1 (some centres not stated) | – | 8.65% [at 6.55 µM]
4 | CCC12CCCN3CCc4c(n(c5ccccc45)C(O)C1)C32 (configuration not stated) | inactive | –
5 | CCc1nn(CCO)c(CC)c1Oc1cc(C#N)cc(C#N)c1 | inactive | –
6 | C=C1C(O)CCC2(C)CC3(OC)OC(=O)C(C)=C3CC12 (configuration not stated) | inactive | –
7 | CCCN(CCN1CCN(c2ccccc2OC)CC1)C1CCc2ncsc2C1 (configuration not stated) | inactive | –
8 | C=C(CCO)C(=O)OCC1OCC(OC(=O)C(=C)CCO[C@@H]2O[C@H](COC(=O)C(=C)CCO[C@@H]3O[C@H](CO)[C@@H](O)[C@H](O)[C@H]3O)[C@@H](O)[C@H](O)[C@H]2O)C(O)C1O (some centres not stated) | inactive | –
9 | C/C=C/C=C/C=C/C(=O)OC1C=C2C(O)OC(=O)[C@]2(O)[C@@]2(C)CCCC(C)(C)[C@H]12 (some centres not stated) | inactive | –
10 | C[C@@H](CC[C@@H]1[C@@]2(C)CCCC(C)(C)C2CC[C@@]1(C)O)CC(=O)O (some centres not stated) | inactive | –
11 | C/C=C/C=C/[C@@H]1O[C@](O)([C@H](CC)C(=O)NC/C=C/C=C(\C)[C@@H](OC)[C@@H](C)[C@@H]2O[C@H](/C=C/C=C/C=C(\C)C(=O)c3c(O)ccn(C)c3=O)[C@H](O)[C@@H]2O)[C@H](O)[C@H](O)C1(C)C | – | -4.64% [at 11.6 µM]
12 | O=C(O)c1ccncc1Nc1nn(CCN2CCC(F)(F)CC2)c2ccc(F)cc12 | inactive | –
13 | CCOc1ncc(S(=O)(=O)N2CCN(CC)CC2)cc1-c1nc2c(CC)n(CCOC)nc2c(=O)[nH]1 | inactive | –

Tested on: PA-1
Assay: as above
Details: Gynecologic cancer cell panel viability, ATPlite luminescence, 48 h; series mostly up to 57.5 µM
Procedure, shortened: as §1

Row | Compound | activity change, negative = cytotoxicity | Potency
14 | CC1(C)CC[C@]2(C(=O)OC3OC(CO)C(O)C(O)C3O)CC[C@]3(C)C(=CCC4[C@@]5(C)C[C@@H](O)[C@H](OC6OC(C(=O)O)C(O)C(O)C6O)C(C)(C)C5CC[C@]43C)[C@@H]2C1 (some centres not stated) | 4.09% [at 11.6 µM] | –
15 | O=[N+]([O-])c1cc(Cl)ccc1S(=O)(=O)N1CCN(Cc2ccccc2)CC1 | – | inactive
16 | COc1cc(C(=O)OC[C@H]2O[C@@H](OC(C)(C)C(=O)O)[C@H](O)[C@@H](O)[C@@H]2O)cc(OC)c1O | – | inactive
17 | C/C=C(/C)C(=O)OC1C2OC2C2(CO2)C2C3OC(=O)C(C)C3CCC12C (configuration not stated) | – | inactive
18 | COc1cccc(CNc2ccc(S(=O)(=O)Nc3nc4ccccc4s3)cc2)c1O | – | inactive
19 | C[C@]1(O)CC[C@@H]2C(C(=O)O)=CO[C@@H](O[C@@H]3O[C@H](CO)[C@@H](O)[C@H](O)[C@H]3O)[C@@H]21 | – | inactive
20 | C/C=C(\C)C(=O)OC[C@H]1O[C@@H](O[C@H]2[C@@H](O[C@H]3O[C@H](CO)[C@@H](O)[C@H](O)[C@H]3O[C@@H]3O[C@H](CO)[C@@H](O)[C@H](O)[C@H]3O)O[C@H](COC(=O)/C(C)=C/C)[C@@H](O)[C@@H]2O)[C@H](O)[C@@H](O)[C@@H]1O | 4.96% [at 11.6 µM] | –
21 | C=CC(C)(CC/C=C(\C)C(=O)OC)OC1OC(COC(=O)CC(C)(O)CC(=O)O)C(O)C(O)C1O (configuration not stated) | – | inactive
22 | OC[C@H]1O[C@@H](Oc2cc(O)cc(-c3cc4ccc(O[C@@H]5O[C@H](CO)[C@@H](O)[C@H](O)[C@H]5O)cc4o3)c2)[C@H](O)[C@@H](O)[C@@H]1O | – | inactive
23 | CC1=C[C@H](O)[C@H]2C(C)(C)CCC[C@]2(C)[C@@]1(O)CO | – | inactive
24 | CC1OC(O[C@@H]2[C@H](O)[C@@H](OC3OC(CO)C(O)C(O)C3O)[C@H](OC(=O)[C@]34CCC(C)(C)C[C@H]3C3=CCC5[C@@]6(C)CC[C@H](O[C@@H]7O[C@H](C(=O)O)[C@@H](O)[C@H](O[C@@H]8OC[C@@H](O)[C@H](O)[C@H]8O)[C@H]7O[C@@H]7O[C@H](CO)[C@H](O)[C@H](O)[C@H]7O)[C@@](C)(C=O)C6CC[C@@]5(C)[C@]3(C)C[C@H]4O)O[C@@H]2C)C(O)C(O)C1OC1OCC(O)C(O)C1O (some centres not stated) | 8.3% [at 6.55 µM] | –
25 | COc1cc2nc(=NC(=O)c3cccnc3)n3c(c2cc1OC)NCC3 | – | inactive
26 | COc1c2c(c(C)c3c1C(=O)OC3)OC1(C)CC(O)C34OC(OC)(CC(O)C3(C)C1C2)OC4(C)C (configuration not stated) | – | inactive
27 | CC1CCCCCCCc2cc(O)cc(O)c2C(=O)O1 (configuration not stated) | – | inactive
28 | C=C1Cc2c(Cl)cc3[nH]c4c5c3c2[C@@]2(O)[C@@H]1C[C@@H]2C(C)(C)O[C@H]5C1CC[C@@]2(O)[C@@]35O[C@@H]3[C@H]3OC(C)(C)[C@H]3O[C@H]5CC[C@]2(C)[C@@]41C (some centres not stated) | – | inactive
29 | C[C@@H]1[C@H]2[C@H](O[C@@H]3O[C@H](CO)[C@@H](O)[C@H](O)[C@H]3O)OC=C(C(=O)O)[C@H]2C[C@@H]1OC(=O)/C=C/c1ccc(O)cc1 | – | inactive
30 | C/C(CO)=C1/CCC23COC(C2)C(O)(C(=O)O)CCC13 (configuration not stated) | – | inactive
31 | CC1(C(=O)O)CCCC2(C)C3CCC4CC3(CCC12)CC4(O)CO (configuration not stated) | – | inactive
32 | CC(C)(O)C1OC1C1=CC(=O)C2(C)OC2C1O (configuration not stated) | – | inactive
33 | C[C@@H]1CC[C@]2(C(=O)O[C@@H]3O[C@H](CO[C@@H]4O[C@H](CO)[C@@H](O)[C@H](O)[C@H]4O)[C@@H](O)[C@H](O)[C@H]3O)CC[C@]3(C)C(=CCC4[C@@]5(C)CC[C@H](O)[C@](C)(C(=O)O)C5CC[C@]43C)[C@@H]2[C@]1(C)O (some centres not stated) | 3.28% [at 11.6 µM] | –

Row | Compound | activity change, negative = cytotoxicity | Potency
34 | COCC1OC(n2cnc3c(=O)[nH]cnc32)C(O)C1O (configuration not stated) | – | inactive
35 | CCOC(=O)c1ccc(NC2CCCCC2)c(N)c1 | – | inactive
36 | C=C1C(OC(C)=O)[C@@]23CCC4[C@](C)(C(=O)O)CCC[C@@]4(C)[C@]2(O)CC[C@H]1C3 (some centres not stated) | – | inactive
37 | C[C@]12CC/C(=N\OCC(=O)O)C=C1CC[C@@H]1[C@@H]2[C@@H](O)C[C@@]2(C)[C@H]1CC[C@]2(O)C(=O)CO | – | inactive
38 | OCC1OC(Oc2cc(O)cc(/C=C/c3ccc(OC4OC(CO)C(O)C(O)C4O)cc3O)c2)C(O)C(O)C1O (configuration not stated) | – | inactive
39 | Cc1ccccc1NC(=O)Nc1ccc(CN2C(=O)N([C@@H](CC(C)C)C(=O)N[C@@H](CC(=O)O)c3ccccc3)C(=O)C2(C)C)cc1 | – | inactive
40 | COc1cc2c(c(O)c1OC/C=C(\C)CC/C=C(/C)CCC=C(C)C)CN(C(CCC(=O)O)C(=O)O)C2=O (configuration not stated) | – | inactive
41 | CC1=CC[C@@]2(C)CC[C@@](O)(C(C)C)[C@@H]2[C@@H](O)C1 | – | inactive
42 | CC1(C)CC[C@]2(C(=O)O)CC[C@]3(C)C(=CCC4[C@@]5(C)CC[C@H](O[C@@H]6O[C@H](C(=O)O)[C@@H](O)[C@H](O[C@@H]7O[C@H](CO)[C@H](O)[C@H](O)[C@H]7O)[C@H]6O[C@@H]6O[C@H](CO)[C@@H](O)[C@H](O)[C@H]6O)C(C)(C)C5CC[C@]43C)[C@@H]2C1 (some centres not stated) | 2.41% [at 6.55 µM] | –
43 | CCC12CCCN3CCc4c(n(c5ccccc45)C(O)C1)C32 (configuration not stated) | – | inactive
44 | CCc1nn(CCO)c(CC)c1Oc1cc(C#N)cc(C#N)c1 | – | inactive
45 | C=C1C(O)CCC2(C)CC3(OC)OC(=O)C(C)=C3CC12 (configuration not stated) | – | inactive
46 | CCCN(CCN1CCN(c2ccccc2OC)CC1)C1CCc2ncsc2C1 (configuration not stated) | – | inactive
47 | C=C(CCO)C(=O)OCC1OCC(OC(=O)C(=C)CCO[C@@H]2O[C@H](COC(=O)C(=C)CCO[C@@H]3O[C@H](CO)[C@@H](O)[C@H](O)[C@H]3O)[C@@H](O)[C@H](O)[C@H]2O)C(O)C1O (some centres not stated) | – | inactive
48 | C/C=C/C=C/C=C/C(=O)OC1C=C2C(O)OC(=O)[C@]2(O)[C@@]2(C)CCCC(C)(C)[C@H]12 (some centres not stated) | – | inactive
49 | C[C@@H](CC[C@@H]1[C@@]2(C)CCCC(C)(C)C2CC[C@@]1(C)O)CC(=O)O (some centres not stated) | – | inactive
50 | C/C=C/C=C/[C@@H]1O[C@](O)([C@H](CC)C(=O)NC/C=C/C=C(\C)[C@@H](OC)[C@@H](C)[C@@H]2O[C@H](/C=C/C=C/C=C(\C)C(=O)c3c(O)ccn(C)c3=O)[C@H](O)[C@@H]2O)[C@H](O)[C@H](O)C1(C)C | -1.69% [at 11.6 µM] | –
51 | O=C(O)c1ccncc1Nc1nn(CCN2CCC(F)(F)CC2)c2ccc(F)cc12 | – | inactive
52 | CCOc1ncc(S(=O)(=O)N2CCN(CC)CC2)cc1-c1nc2c(CC)n(CCOC)nc2c(=O)[nH]1 | – | inactive
